The results in this text go back to PubChem BioAssay (NCATS).

Records with an inconclusive call do not appear. A number with no mark means an inactive call. Activity calls are given as the source filed them. The call rests on the fitted dose curve; in most records, active means well fitted inhibition curve with a large enough effect; inconclusive means small, poorly fitted or top-dose-only effect; inactive means flat fitted curve, though single readings scatter.

For one assay, the system named is PC15. Kind of assay: qHTS profiling for inhibitors of Plasmodium falciparum proliferation (AID 504749). Particulars: P. falciparum in erythrocytes, SYBR Green DNA, 72 h; series mostly up to 28.7 µM. The essentials: (§1)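 Each compound contacts P. falciparum-infected red blood cells for 72 h at 37 C; lysis buffer (Tris, EDTA, saponin, Triton X, SYBR Green I) is added and fluorescence measured next morning; values normalized to controls.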

A further assay relates to PC26. The description is as above. The conditions noted are these: P. falciparum in erythrocytes, SYBR Green DNA, 72 h; series mostly up to 28.7 µM. The essentials:
as §1

A further assay concerns PC49. Described as above. Particulars: P. falciparum in erythrocytes, SYBR Green DNA, 72 h; series mostly up to 28.7 µM. The procedure, abridged:
as §1

For another assay, the system named is SC27B. The assay is described as above. Particulars: P. falciparum in erythrocytes, SYBR Green DNA, 72 h; series mostly up to 28.7 µM. The essentials:
as §1

The subject of the next assay is TAB109. The assay is described as above. Particulars: P. falciparum in erythrocytes, SYBR Green DNA, 72 h; series mostly up to 28.7 µM. The essentials: as §1
For the next assay, the system named is TAB113. Described as above. Particulars: P. falciparum in erythrocytes, SYBR Green DNA, 72 h; series mostly up to 28.7 µM. The procedure, abridged:
as §1

Another assay has as its system TAB165. Described as above. The conditions noted are these: P. falciparum in erythrocytes, SYBR Green DNA, 72 h; series mostly up to 28.7 µM. The procedure, abridged:
as §1

The subject of a further assay is CRL-7250. Nature of the assay: Cytotoxic Profiling of Annotated Libraries Using Quantitative High-Throughput Screening (AID 1296008). On max response: on the % scale 0 is the no-effect control and ±100 the full control effect. Particulars: Five cell lines viability, CellTiter-Glo ATP luminescence, 48-72 h; hits give low values. The procedure, abridged:
(§2)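 Cells exposed to compounds for 48 or 72 hr at 37 degrees Celsius. Viability read as ATP-coupled luminescence with CellTiter-Glo after 10 min at room temperature.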
(In general: ATP-based viability assays read luminescence as a measure of living cells.)

Another assay relates to HEK293. The description is as above. The conditions noted are these: Five cell lines viability, CellTiter-Glo ATP luminescence, 48-72 h; max response: hits give low values. The essentials: as §2
The subject of the next assay is W2. Kind of assay: qHTS profiling for inhibitors of Plasmodium falciparum proliferation (AID 504749). Particulars: P. falciparum in erythrocytes, SYBR Green DNA, 72 h; series mostly up to 28.7 µM. The essentials: as §1
In general terms: qHTS replaces the single test concentration by a dilution series.
Further: nearly all actives have a fitted effect of over 60% in size.
Potency means the concentration at half of the fitted maximal effect.

Take `CC/C=C\C/C=C\C/C=C\C/C=C\C/C=C\C/C=C\CCC(=O)O`: the Potency entry in the assay with PC15, in the assay with PC26, with PC49, with SC27B, in the assay on TAB109 and with TAB113 was “inactive” throughout. For the same compound, the Potency result in the assay with TAB165 was “inactive”.

With `O=[n+]1ccn([O-])c2ccccc21`, the Potency result in the assay on PC15, with PC26, with PC49, in the assay on SC27B, in the assay with TAB109 and with TAB113 was “inactive” each time. In the assay with TAB165, the Potency result was “inactive”.

Take `Oc1ccc(/C=C/c2cc(O)cc(O)c2)cc1`: the max response in the assay on CRL-7250 is -2.32%; in the assay with HEK293, -3.47%.

For `CS(=O)(=O)c1ccc([C@@H](O)[C@@H](COC(=O)CN)NC(=O)C(Cl)Cl)cc1`, the Potency result with PC15, in the assay on PC26, with PC49, in the assay on SC27B and with TAB113 was “inactive” throughout. The Potency with TAB109 was 8.91 µM (active).

As to `C/C(=C\C(=O)OCCCCCCCCC(=O)O)C[C@@H]1OC[C@H](C[C@@H]2O[C@H]2[C@@H](C)[C@H](C)O)[C@@H](O)[C@H]1O`, the Potency result in the assay on PC15 is “inactive”. Moreover, the Potency in the assay on TAB109 is 0.141 µM (active); with W2, 0.19 µM (active). In addition, the max response with CRL-7250 is 4.39%; with HEK293, -15.8%.

As for `CC(=O)Nc1ccc(NC(=S)NC(=O)c2ccc(C(C)(C)C)cc2)cc1`, the Potency entry in the assay with PC26, with PC49, with SC27B and with TAB113 was “inactive” in each case. For the same compound, the results for the Potency with W2 and in the assay with HEK293 were 7.57 µM (active) and 0.651 µM (active), respectively.

With `CC(=O)Oc1cccc2c1C(=O)c1c(OC(C)=O)cc(C(=O)O)cc1C2=O`, the Potency entry with PC15, in the assay with PC26, in the assay with PC49, in the assay with SC27B, in the assay on TAB109 and with TAB113 was “inactive” throughout. Also, the Potency result in the assay with TAB165 and in the assay on W2 was “inactive” each time. Also, in the assay with CRL-7250, the max response is -18.7%.

With `Nc1ccc(N=Nc2ccccc2)c(N)n1`, the Potency result with PC15, with PC26, in the assay with PC49, in the assay with SC27B, in the assay with TAB113 and in the assay on TAB165 was “inactive” each time. Also, the Potency result in the assay on W2 was “inactive”. Also, the result in the assay with CRL-7250 was inactive. In the assay on HEK293, the max response was 4.3%.

Turning to `OCCCNc1ccccc1`, the Potency result with PC15, with PC26, in the assay with PC49, in the assay with SC27B, in the assay on TAB109 and with TAB113 was “inactive” throughout. Also, the Potency entry with TAB165 and in the assay with W2 was “inactive” each time.

With `CCCCC[C@H](O)/C=C/[C@@H]1[C@H]2C/C(=C/CCCC(=O)O)O[C@H]2C[C@H]1O`, the Potency entry in the assay with PC15, with PC26, in the assay with PC49, with SC27B, in the assay on TAB109 and with TAB113 was “inactive” in each case. Further, the Potency result in the assay on TAB165 and in the assay on W2 was “inactive” each time.

As to `COC(=O)CCC[N+](C)(C)C`, the Potency entry in the assay on PC15, in the assay on PC26, in the assay on PC49, in the assay on SC27B, with TAB109 and in the assay with TAB113 was “inactive” each time. Also, the Potency result in the assay on TAB165 and in the assay on W2 was “inactive” throughout.

`COC(=O)c1ccccc1O`: the Potency result with PC15, in the assay on PC26, with PC49, in the assay with SC27B, in the assay on TAB109 and with TAB113 was “inactive” each time. Besides, the Potency result with TAB165 is “inactive”.

Regarding `NC(N)=NCC1COc2ccccc2O1` (stereo not drawn), the Potency entry in the assay on PC15, in the assay on PC26, in the assay on PC49, in the assay on SC27B, in the assay with TAB109 and in the assay with TAB113 was “inactive” throughout. In addition, the Potency entry with TAB165 is “inactive”.

As for `C=C(C)C1CC=C(C)CC1` (stereo not drawn), the Potency entry in the assay with PC15, with PC26, in the assay on PC49, with SC27B, in the assay with TAB109 and in the assay with TAB113 was “inactive” each time. Moreover, the Potency entry in the assay on TAB165 and in the assay on W2 was “inactive” each time.

`CC(=O)Nc1ccc(OC(C)=O)cc1`: the Potency result in the assay with PC15, with PC26, in the assay with PC49, in the assay with SC27B, in the assay on TAB109 and in the assay with TAB113 was “inactive” in each case. Also, the Potency result with TAB165 and in the assay on W2 was “inactive” each time.

On to `COc1ccc2c(=O)c(C)c(-c3ccccc3)oc2c1CN(C)C`, for which the Potency entry with PC15, in the assay with PC26, in the assay on PC49, in the assay with SC27B, in the assay on TAB109 and with TAB113 was “inactive” in each case. In addition, in the assay with TAB165, the Potency result was “inactive”. Moreover, the Potency in the assay with W2 is 6.75 µM (active).

For the compound `O=C(OCc1ccccc1)c1cccnc1`, the Potency entry with PC15, in the assay on PC26, in the assay on PC49, in the assay on SC27B, with TAB109 and in the assay on TAB113 was “inactive” each time. Also, the Potency entry in the assay with TAB165 is “inactive”.

For the compound `CCCc1ccc(C(=O)O)cc1`, the Potency entry in the assay on PC15, in the assay with PC26, in the assay on PC49, in the assay on SC27B, with TAB109 and in the assay with TAB113 was “inactive” each time. Further, the Potency result in the assay with TAB165 and in the assay with W2 was “inactive” each time.

As for `C=CCCCCCCCCC(=O)OC`, the Potency result with PC15, in the assay with PC26, in the assay with PC49, with SC27B, in the assay with TAB109 and in the assay with TAB113 was “inactive” each time. Besides, the Potency result in the assay on TAB165 and in the assay with W2 was “inactive” throughout.

For the compound `CCCCC[C@H](O)/C=C/[C@H]1[C@H](O)CC(=O)[C@@H]1C/C=C\CCCC(=O)O`, the Potency result with PC15, in the assay on PC26, in the assay with PC49, with SC27B, with TAB109 and in the assay on TAB113 was “inactive” in each case. For the same compound, the Potency entry in the assay with TAB165 was “inactive”.

As to `Cc1cc(C)c(NC(=O)C[C@H](CC(=O)O)c2cccc3ccccc23)c(C(=O)N2CCC3(CCCC3)CC2)c1`, the Potency entry with PC15, in the assay with PC26, with PC49, in the assay with SC27B, with TAB109 and with TAB113 was “inactive” in each case. Besides, in the assay with TAB165, the Potency result is “inactive”.

On to `c1ccc2c(c1)OCC(CN1CCCCC1)O2` (stereo not drawn), for which the Potency result in the assay on PC15, in the assay with PC26, in the assay on PC49, in the assay with SC27B, in the assay with TAB109 and in the assay on TAB113 was “inactive” in each case. For the same compound, in the assay on TAB165, the Potency entry is “inactive”.

With `CC/C=C\C/C=C\C/C=C\C/C=C\C/C=C\CCCC(=O)O`, the Potency entry in the assay with PC15, in the assay with PC26, in the assay with PC49, with SC27B, in the assay with TAB109 and with TAB113 was “inactive” in each case. Moreover, the Potency entry in the assay with TAB165 was “inactive”.

Turning to `O=C(O)c1cc(N=Nc2ccc(O)c(C(=O)O)c2)ccc1O`, the Potency result in the assay on PC15, with PC26, with PC49, in the assay on SC27B, in the assay on TAB109 and with TAB113 was “inactive” each time. Besides, the Potency result with TAB165 is “inactive”.

Regarding `CC/C(=C(/CC)c1ccc(OP(=O)(O)O)cc1)c1ccc(OP(=O)(O)O)cc1`, the Potency entry in the assay on PC15, with PC26, in the assay with PC49, with SC27B, in the assay with TAB109 and in the assay on TAB113 was “inactive” in each case. Also, the Potency result in the assay with TAB165 and in the assay on W2 was “inactive” throughout.

Turning to `COc1ccc(-c2noc(CC(=O)O)c2-c2ccc(OC)cc2)cc1`, the Potency result with PC15, in the assay with PC26, in the assay on PC49, in the assay on SC27B, in the assay on TAB109 and in the assay with TAB113 was “inactive” in each case. The Potency entry in the assay with TAB165 and with W2 was “inactive” each time.

As for `CC(=O)NCCCS(=O)(=O)O`, the Potency result with PC15, with PC26, in the assay on PC49, in the assay with SC27B, in the assay with TAB109 and with TAB113 was “inactive” throughout. The Potency entry in the assay on TAB165 and in the assay on W2 was “inactive” in each case.

On to `CCCCCCCCCCCCCC(=O)OCC(COP(=O)([O-])OCC[N+](C)(C)C)OC(=O)CCCCCCCCCCCCC` (stereo not drawn), for which the Potency entry in the assay on PC15, in the assay with PC26, with PC49, with SC27B, in the assay on TAB109 and in the assay with TAB113 was “inactive” in each case. Also, the Potency result in the assay with TAB165 and in the assay with W2 was “inactive” each time.
